Screens deposited in PubChem BioAssay by National Center for Advancing Translational Sciences (NCATS).
Vaccinia Venus – inhibitors of vaccinia virus (Venus reporter). 330,000 compounds, 0.46% hits. Vaccinia virus Venus reporter expression, fluorescence. Potency, µM (series often up to 36.5 µM), for the others: at the highest dose activity change, negative = inhibition, most hits filed as inhibitors; calls by dose curve; tested in A549 cells; further: potency means the concentration at half of the fitted maximal effect; nearly all actives have a fitted effect of over 30% in size
VACV mCherry inh – vaccinia inhibition (mCherry reporter); 310,000 compounds, 0.63% hits; Vaccinia virus mCherry reporter infection, fluorescence; Potency, µM (top dose mostly 36.5 µM), inactives show at the top dose activity change, negative = inhibition, most hits filed as inhibitors; AID 720579; calls by dose curve; tested in A549 cells; further: potency means the concentration at half of the fitted maximal effect; nearly all actives have a fitted effect of over 35% in size
HCV inh – inhibitors of hepatitis C virus infection. Potency, µM (doses to about 41.8 µM), without a hit: at the highest dose activity change, negative = inhibition, hits mostly inhibitors. Huh7.5.1 HCVcc-Cre infection, luciferase reporter, 44 h. 340,000 compounds, 3.4% hits. AID 651820; active means well fitted inhibition curve with a large enough effect; inconclusive means small, poorly fitted or top-dose-only effect, or another doubt; inactive means no such curve, though single readings can be large or run the other way; further: potency means the concentration at half of the fitted maximal effect
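Compounds are dispensed onto cells plated 4 h earlier at 1,000 per well, with HCVcc-Cre virus (about 0.5 moi) added next. Following 44 h of culture, luminescent signal is measured for 15 sec after 15 min with substrate at room temperature.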
HCMV inh – blocks human cytomegalovirus replication | HFF cells, HCMV-luciferase reporter, 72 h; stronger effect = lower value | activity change, negative = inhibition, % at 57.5 µM | 410,000 compounds, 4.5% hits | AID 1259415; in the data active means activity change below about -60%; inconclusive means no clear call, values can overlap the other calls; inactive means above about -39%
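HFF cells seeded 16 h at 37C, treated with compounds, infected with luciferase-reporter HCMV at MOI 1 PFU/cell; luciferase read at 72 h post infection, normalized to buffer-only and Salinomycin controls.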
FMDV inh – foot and mouth disease virus antiviral activity | FMDV antiviral cell-based qHTS | Potency, µM (doses to about 57.9 µM), without a hit: top-dose activity change, negative = inhibition, most hits filed as inhibitors | 410,000 compounds, 1.2% hits | AID 1159524; calls by dose curve; tested in HEK293T cells; further: read-out not given here; potency means the concentration at half of the fitted maximal effect; nearly all actives have a fitted effect of over 45% in size
Active calls of the source: *; i = inactive; ? = inconclusive; · = no result shown; ! = a repeat was not active; [ ] = dose if it differs, or a comment. Rows were chosen to be rich in hits. Some 7.3% of all compounds tested hit in one or more screens of this group. On the % scale 0 is the no-effect control and ±100 the full control effect.

SMILES | Vaccinia Venus | VACV mCherry inh | HCV inh | HCMV inh | FMDV inh
COc1ccc(NC(=O)N2CCN(c3nc(-c4cccc(OC)c4)cs3)CC2)cc1 | · | · | 6.31µM* | -91.5* | 20µM*
CC(C)(C)c1nn(-c2ccccc2)c2[nH]c(=O)c(CNc3ccc4c(c3)OCCO4)cc12 | -9.0% | i | ? | -61.6* | ·
CC(C)Oc1ccc2ccccc2c1CNC[C@H]1O[C@@H](n2cnc(C(N)=O)n2)[C@H](O)[C@@H]1O | -2.6% | -23.2% | 5.01µM* | 8.3 | -6.3%
CC1CCc2cc(F)cc3c2N1C(=O)C(C(=O)Nc1cnccn1)C3=O (stereo unspecified) | -16.4% | -23.1% | · | · | ·
CN(C)c1ccc(/C=C/c2ccc3ccccc3[n+]2C)cc1 | 275.1% | 175.5% | 0.891µM* | -99.4* | ?
CN1CCN(S(=O)(=O)c2cccc(C(=O)Nc3nc(-c4ccccc4)cs3)c2)CC1 | -25.3% | i | ? | 247.6 | -16.9%
CCC1CCCCN1CCCNC(=O)c1cn(CC)c2ccc(S(=O)(=O)N(C)C3CCCCC3)cc2c1=O (stereo unspecified) | -8.8% | -15.7% | ? | -69.1*! | 9.3%
C=C1C=C(C)n2ncc(C(=O)Nc3cccc(C(=O)Nc4cccc(C(F)(F)F)c4)c3)c2N1 | -17.5% | -14.9% | · | · | ·
O=C(Nc1ccn(Cc2ccccc2F)n1)c1ccc(COc2cccc(Br)c2)cc1 | ? | -13.5% | ? | 26.6 | 0.0%
N#Cc1ccc(OCC(=O)NCCc2ccc(S(N)(=O)=O)cc2)cc1 | -8.1% | · | 11.5% | -80.3* | 10.7%
CCOC(=O)c1c(-c2ccccc2)oc2ccc(OCC(=O)NNC(=O)CCC(=O)O)cc12 | · | · | 5.3% | -23.0 | -1.1%
CCSc1nc(-c2ccccc2)nc(C(Cl)Cl)n1 | 10µM* | ? | ? | -82.4* | -17.1%
COc1ccccc1NC(=O)Nc1ccc(F)c(F)c1 | -18.1% | -12.2% | -1.7% | -102.4* | 9.4%
CCCC[C@@H](C)C[C@@H](C)C(=O)N(C)[C@@H](CC(C)C)C(=O)N[C@H](C(=O)N(C)[C@H](C(=O)N1C[C@@H](O)C[C@H]1C(=O)N1C(=O)C=C[C@@H]1C)C(C)C)C(C)OC(C)=O (stereo partly specified) | 10µM* | ? | 3.98µM* | · | ?
COc1cccc(C(=O)c2cn(CC(=O)Nc3cccc(Cl)c3C)c3nc(C)ccc3c2=O)c1 | -3.2% | -15.0% | · | -0.6 | -23.7%
O=C1C(c2ccc(F)cc2)N(CCc2ccccc2)C(=O)CN1C1CCCCCC1 (stereo unspecified) | -5.5% | -10.7% | · | -28.2 | 9.3%
COCCn1c(SCC(=O)NC(=O)NC2CCCC2)nc2ccccc2c1=O | · | · | -28.1% | -37.6 | ?
CC(C)Cc1ccc(C(C)C(N)=NCCc2ccccc2)cc1 (stereo unspecified) | -22.4% | ? | ? | -86.7* | -29.7%
COc1ccc(OCCNC(=S)Nc2cccc3ccccc23)cc1 | · | · | ? | -83.8* | -16.4%
CCOc1ccc2[nH]c3c(NCCC(C)C)ncnc3c2c1 | · | · | -26.3% | -11.8 | 7.1%
COc1ccc(/C=C/C(=O)Nc2cccc(S(=O)(=O)N3CCOCC3)c2)cc1OC | -23.3% | -5.7% | ? | 4.3 | ?
CCC1CCCCN1C(=O)CSc1nc2c([nH]c3ccccc32)c(=O)n1-c1cccc(OC)c1 (stereo unspecified) | -27.9% | ? | · | -90.9* | -12.0%
C=C(C)Cn1c(CN(C)Cc2ccccc2)nc2c1c(=O)n(C)c(=O)n2C | · | · | 11.2µM* | ? | ?
CCC1CCc2sc(C(=O)NCC(c3ccc(OC)cc3)N3CCCC3)cc2C1 (stereo unspecified) | -21.2% | -18.4% | 10µM* | -35.2 | -3.4%
O=C(NCc1ccc(F)cc1)c1c2c(nc3ccccc13)CCN(Cc1ccccc1)C2 | -1.9% | i | 3.5% | 10.1 | -14.6%
SMILES | Vaccinia Venus | VACV mCherry inh | HCV inh | HCMV inh | FMDV inh
O=C(O)c1ccccc1NC(=O)c1ccccc1Nc1ccccc1 | · | · | 3.5% | -69.8* | -24.4%
N#Cc1ccc(C(=O)Nc2ccccc2-c2nc3ccccc3s2)c(F)c1 | -0.4% | 7.1% | · | -15.4 | 6.0%
O=C(Nc1ccc(Nc2ccccc2)cc1)Nc1ccccc1Cl | · | · | -24.7% | ? | 18.7%
O=C(Nc1ccccc1C(=O)Nc1ccccc1)c1ccccc1F | · | · | -12.0% | ? | 2.7%
CNC(=O)c1c(O)c2cccc3c2n(c1=O)CCC3 | -10.5% | -20.2% | ? | -97.5* | -10.1%
Cc1cc(N2CCN(C)CC2)nc2ccc(NC(=O)Nc3ccccc3Cl)cc12 | -10.8% | -9.4% | · | -99.8* | 19.8%
O=C(CN1CCCc2ccccc21)Nc1cccc(S(=O)(=O)N2CCCC2)c1 | -10.5% | -11.9% | · | -0.4 | 0.8%
Cc1ccc2c(c1)CN(CCNC(=O)c1ccc3nc(C)[nH]c3c1)CC(C)O2 (stereo unspecified) | -1.4% | -10.9% | · | · | -5.3%
Clc1ccc(CNc2cc(-c3ccccc3)nc3nncn23)cc1 | -10.0% | -25.2% | · | -33.3 | ?
COc1ccccc1CNC(=O)COc1cc2c(c3oc(=O)cc(C)c13)CCC(C)(C)O2 | -3.9% | -9.3% | 3.55µM* | -35.4 | ?
Cc1nc(C(F)(F)F)c(C(=O)N/N=C(\N)c2ccccn2)s1 | ? | 2.51µM* | 12.6µM* | -33.5 | 2.8%
CCn1c(C(=O)NCc2ccccc2C)cc2oc3ccccc3c21 | 16.6% | ? | · | -82.4* | -5.7%
COCCCNC(=O)c1c(NC(=O)Cc2coc3cc(C)ccc23)sc2c1CCCC2 | -1.8% | -8.4% | · | ? | 31.4%
CCN(C(=O)CN1C(=O)COc2ccc(S(=O)(=O)N3CCCCCC3)cc21)c1cccc(C)c1 | -20.2% | -15.9% | ? | -63.1* | 4.7%
O=C(/C=C/c1ccccc1)c1ccc2c(c1)OCO2 | · | · | 4.6% | 72.6 | 0.0%
COc1ccc(S(=O)(=O)N(Cc2ccco2)Cc2cc3ccccc3[nH]c2=O)cc1 | -12.7% | i | 14.1µM* | -24.3 | ?
COC(=O)c1ccccc1NC(=O)CSc1c2c(nc3ccc(Cl)cc13)CCCC2 | -5.3% | -3.7% | · | -10.7 | ?
CC(C)=C1SC(N2CCN(c3ccc(C)cc3)CC2)=NC1=O | -19.3% | · | 18.6% | -38.5 | -0.2%
Cc1cccc(N2CCN(C(=O)C3CCC(CNS(=O)(=O)c4cccs4)CC3)CC2)c1C (stereo unspecified) | ? | ? | 7.94µM* | -60.6* | -14.5%
O=S(=O)(c1ccc(Cl)cc1)N1CCN(c2ncnc3sccc23)CC1 | -28.0% | -17.6% | ? | -68.6* | 14.1µM*
O=C(Nc1ccccc1)C1=C[C@H](C2CCCCC2)C[C@H](OCc2ccc(CO)cc2)O1 | -9.6% | -1.0% | -4.5% | ? | 11.7%
OCCN(CCO)CC(O)COc1ccc(Br)cc1 (stereo unspecified) | · | · | 11.5% | 30.1 | 8.9%
COC(=O)C1=C(C)N(Cc2ccccc2)C(=NCc2cccc(C(F)(F)F)c2)N[C@H]1c1cccc(C(F)(F)F)c1 | 28.2µM* | 10µM* | 41.9%[8.37 µM] | · | 39.8µM*
CCOc1ccc(NC(=O)CN2CCN(Cc3ccccc3)S2(=O)=O)cc1 | -4.9% | -12.1% | · | -11.5 | 10.1%
COc1cc(=O)n2c(c1C(=O)N(C)Cc1nonc1C)CCN(C(=O)c1cc(C)ccc1C)CC2 | -1.0% | -2.9% | · | · | -9.2%
Cc1cc(C)cc(OCc2cc(=O)n3c4c(sc3n2)CCCC4)c1 | -10.0% | -6.6% | · | -2.0 | -13.0%
